# PAFAH1B2 inh: PAFAH1B2 enzyme inhibitors, primary screen, biochemical, fluorescence polarization, human; recombinant PAFAH1B2, FP-rhodamine activity probe; 340,000 compounds, 1.2% hits; AID 492953, 2010; inhibition, % at 3.39 µM;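 active = inhibition above the mean of all tested compounds plus 3 SD, cut at about 24% in these data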
# PAFAH1B3 FP inh: PAFAH1B3 enzyme inhibitors, primary screen, biochemical, fluorescence polarization, human; recombinant PAFAH1B3, FP-rhodamine probe; inhibition, % at 3.39 µM; 340,000 compounds, 0.28% hits;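 active = inhibition above the screen-wide average of all tested compounds plus 3 SD, cut at about 25% in these data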
# DAGLB inhibitor: DAGLB lipase inhibitors, primary screen, biochemical, fluorescence, HTS | 340,000 compounds, 0.059% hits | inhibition, % at 5.17 µM | HEK293T DAGLB membrane lysate, EnzChek fluorogenic substrate | AID 504411, 2011; in the data active = inhibition above about 34%
# PAFAH2 inh: PAFAH2 enzyme inhibitors, primary screen, biochemical, fluorescence polarization, human; Platelet-activating factor acetylhydrolase 2, cytoplasmic (Homo sapiens), Q99487; recombinant PAFAH2, FP-rhodamine activity probe; inhibition, % at 3.39 µM; 340,000 compounds, 0.99% hits; AID 492956, 2010;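 active = inhibition above the mean over all tested compounds plus 3 SD, cut at about 30% in these data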;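 also: inhibitors block probe labeling of enzyme so polarization drops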
# HTRA1 inhibitor: HTRA1 serine protease inhibitors, primary screen, biochemical, fluorescence polarization, HTS; Q92743; recombinant HTRA1, FP-rhodamine activity-based probe; inhibition, % at 5.96 µM; 340,000 compounds, 0.5% hits; in the data active = inhibition above about 36%
# Target sequence (Q92743 whole entry, looked up): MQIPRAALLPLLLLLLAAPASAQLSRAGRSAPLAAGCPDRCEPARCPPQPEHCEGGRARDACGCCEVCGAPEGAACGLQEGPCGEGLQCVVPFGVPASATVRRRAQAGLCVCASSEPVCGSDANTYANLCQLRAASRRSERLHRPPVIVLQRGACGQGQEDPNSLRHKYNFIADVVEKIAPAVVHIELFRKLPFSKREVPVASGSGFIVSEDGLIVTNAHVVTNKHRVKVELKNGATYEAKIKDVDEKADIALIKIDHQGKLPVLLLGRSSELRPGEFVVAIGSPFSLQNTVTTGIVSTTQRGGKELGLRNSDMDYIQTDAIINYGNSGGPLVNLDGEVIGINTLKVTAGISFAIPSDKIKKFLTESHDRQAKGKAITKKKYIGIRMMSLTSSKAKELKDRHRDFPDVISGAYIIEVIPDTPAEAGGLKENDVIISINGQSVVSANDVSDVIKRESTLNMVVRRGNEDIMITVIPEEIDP
# pPAFAH inh: pPAFAH enzyme inhibitors, primary screen, biochemical, fluorescence polarization, human; recombinant pPAFAH, FP-rhodamine probe fluorescence polarization; inhibition, % at 3.39 µM; 330,000 compounds, 1.5% hits; AID 463082, 2010;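 active = inhibition above the mean inhibition across the screen plus 3 SD, cut at about 25% in these data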;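 also: inhibitors block binding of the rhodamine activity-based probe so polarization drops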
# Numbers stand for hits; i = inactive; nt = not tested or not shown. The list is not random: actives were taken first. Their share in the collection is about 2.8%.
SMILES,PAFAH1B2 inh,PAFAH1B3 FP inh,DAGLB inhibitor,PAFAH2 inh,HTRA1 inhibitor,pPAFAH inh
COc1ccc(NS(=O)(=O)c2cc(C(=O)N3CCN(C/C=C/c4ccccc4)CC3)ccc2C)cc1,i,i,i,i,i,i
O=C(N/N=C/c1cc(Cl)cc([N+](=O)[O-])c1O)NC12CC3CC(CC(C3)C1)C2,59,i,i,53,i,i
COc1ccc(Cl)cc1S(=O)(=O)N1CCC(C(=O)NCc2ccco2)CC1,i,i,i,i,i,i
Cc1ccc(S(=O)(=O)N2CCC(=O)N(C(COCc3ccc(Cl)cc3)Cc3ccccc3)CC2)cc1 (stereo not drawn),25,i,i,i,i,i
OCCSc1nnc(Nc2ccccc2)s1,i,i,i,i,i,25
COc1ccc2c(c1)c(CC(=O)OCC(N)=O)c(C)n2C(=O)c1ccc(Cl)cc1,i,i,i,i,i,25
Cc1cc(C(=O)CSc2cccc[n+]2[O-])c(C)n1-c1ccc(OC(F)F)cc1,i,i,i,i,i,31
O=C(COC(=O)CCC1CCCC1)Nc1ccc(Cl)cc1F,i,i,i,i,i,26.9
C=CCSC1=N/C(=C\c2sccc2C)C(=O)S1,i,i,i,i,i,i
Cc1c(C(=O)NCc2cccs2)oc2ccc(Br)cc12,i,i,i,i,i,i
C=C1CCC[C@]2(C)C[C@H]3OC(=O)C(CNC(CC)CO)[C@H]3CC12 (stereo partly drawn),i,i,i,i,i,i
NC(=O)Cc1ccc(C(=O)CSc2nnc(-c3ccncc3)n2C2CC2)s1,i,i,i,i,i,33
Cc1cc(C(=O)COC(=O)c2ccc[nH]c2=O)c(C)n1-c1ccccc1F,i,i,i,i,i,i
O=C(CCc1ccccc1)NC(=S)Nc1cccc(C(=O)O)c1,i,i,i,i,i,i
O=C(COc1ccccc1)Nc1nnc(S(=O)(=O)Nc2ccccc2)s1,i,i,i,i,i,27
COc1ccc(C2=NN(c3ccc(C=O)cc3)C(c3ccccc3)C2)cc1 (stereo not drawn),nt,nt,nt,nt,nt,i
Cc1ccc(SCC(=O)NNC(=O)c2cncc(Br)c2)cc1,28.9,i,i,i,i,i
CCOc1ccc(OC(=O)NC(c2ccccc2)C(Cl)(Cl)Cl)cc1 (stereo not drawn),26,i,i,i,i,i
Fc1ccccc1NC(=S)N1CCN(Cc2ccccc2)CC1,i,i,i,i,i,32.3
COc1cccc(N=C2NC(=O)/C(=C/c3cc([N+](=O)[O-])ccc3O)S2)c1,27,39,i,40,i,i
CC(=O)Nc1ccc(S(=O)(=O)NCCSCc2ccc(Cl)cc2Cl)cc1,39,i,i,i,i,i
O=S1(=O)CCOC[C@H](CC2CCCCC2)N1Cc1ccc(Cl)cc1,29,i,i,i,i,i
CCOc1ccc(N2CC(C(=O)NCc3ccccc3)CC2=O)cc1 (stereo not drawn),i,i,i,i,i,i
CC(=O)Nc1ccc(NC(=O)COC(=O)COc2ccc3ccccc3c2)cc1,i,i,i,i,i,i
COc1ccc(Nc2nc(Cl)c(C=O)s2)cc1,i,i,i,i,i,i
O=C(Nc1ccc(-c2csc(Nc3cccc(C(F)(F)F)c3)n2)cc1)c1cc([N+](=O)[O-])cc(C(F)(F)F)c1,i,27,i,48,i,i
Cc1cccc(C(=O)OCC(=O)NC2CCCCCCC2)c1,i,i,i,92,i,29
NS(=O)(=O)c1ccc(-c2ccc(/C=N/Nc3ccc(C(=O)O)cc3)o2)cc1,i,i,i,i,i,i
O=C(COC(=O)CC1SC(N2CCCC2)=NC1=O)Nc1ccc(Br)cc1 (stereo not drawn),i,i,i,i,i,nt

# Assay outcomes from PubChem BioAssay.
